From ChEMBL document CHEMBL1961873, “Compounds: GSK PKIS; Assays: Nanosyn kinase panel” (2012)

How the values were obtained:
[1] = test system: Proto-oncogene tyrosine-protein kinase receptor Ret (Homo sapiens), P07949 [Y791F]; settings: at 1 µM
[2] = target: Macrophage-stimulating protein receptor (Homo sapiens) (UniProt Q04912); settings: at 0.1 µM
[3] = target: Macrophage-stimulating protein receptor (Homo sapiens) (UniProt Q04912); settings: at 1 µM
[4] = target: Proto-oncogene tyrosine-protein kinase ROS (Homo sapiens) (UniProt P08922); settings: at 0.1 µM
[5] = target: Proto-oncogene tyrosine-protein kinase ROS (Homo sapiens) (UniProt P08922); settings: at 1 µM
[6] = target: Proto-oncogene tyrosine-protein kinase Src (Homo sapiens) (UniProt P12931); settings: at 0.1 µM
[7] = target: Proto-oncogene tyrosine-protein kinase Src (Homo sapiens) (UniProt P12931); settings: at 1 µM
[8] = target: Tyrosine-protein kinase Srms (Homo sapiens) (UniProt Q9H3Y6); settings: at 0.1 µM
[9] = target: Tyrosine-protein kinase Srms (Homo sapiens) (UniProt Q9H3Y6); settings: at 1 µM
[10] = target: Tyrosine-protein kinase SYK (Homo sapiens) (UniProt P43405); settings: at 0.1 µM
[11] = target: Tyrosine-protein kinase SYK (Homo sapiens) (UniProt P43405); settings: at 1 µM
[12] = target: T1, Tyrosine-protein kinase Tec (Homo sapiens) (UniProt P42680); settings: at 0.1 µM
T1 sequence (whole entry): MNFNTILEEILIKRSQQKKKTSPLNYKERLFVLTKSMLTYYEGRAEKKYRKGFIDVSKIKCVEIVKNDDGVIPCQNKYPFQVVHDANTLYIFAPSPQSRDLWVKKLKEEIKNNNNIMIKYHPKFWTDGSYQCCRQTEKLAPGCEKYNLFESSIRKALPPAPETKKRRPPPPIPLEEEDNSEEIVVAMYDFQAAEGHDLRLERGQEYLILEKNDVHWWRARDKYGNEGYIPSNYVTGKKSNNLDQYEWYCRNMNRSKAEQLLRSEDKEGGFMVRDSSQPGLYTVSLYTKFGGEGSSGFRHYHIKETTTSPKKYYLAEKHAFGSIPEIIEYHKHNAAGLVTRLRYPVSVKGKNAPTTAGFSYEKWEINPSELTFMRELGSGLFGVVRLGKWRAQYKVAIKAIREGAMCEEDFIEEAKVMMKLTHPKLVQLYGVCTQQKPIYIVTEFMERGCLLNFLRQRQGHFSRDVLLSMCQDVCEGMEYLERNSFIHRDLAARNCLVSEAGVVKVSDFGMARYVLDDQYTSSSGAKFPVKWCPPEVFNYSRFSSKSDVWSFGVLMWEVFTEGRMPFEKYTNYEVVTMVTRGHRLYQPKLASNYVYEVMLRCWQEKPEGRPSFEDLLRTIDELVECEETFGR

[13] = target: T1, Tyrosine-protein kinase Tec (Homo sapiens); settings: at 1 µM
[14] = target: Angiopoietin-1 receptor (Homo sapiens) (UniProt Q02763); settings: at 0.1 µM
[15] = target: Angiopoietin-1 receptor (Homo sapiens) (UniProt Q02763); settings: at 1 µM
[16] = target: T2, Non-receptor tyrosine-protein kinase TNK1 (Homo sapiens) (UniProt Q13470); settings: at 0.1 µM
T2 sequence (whole entry): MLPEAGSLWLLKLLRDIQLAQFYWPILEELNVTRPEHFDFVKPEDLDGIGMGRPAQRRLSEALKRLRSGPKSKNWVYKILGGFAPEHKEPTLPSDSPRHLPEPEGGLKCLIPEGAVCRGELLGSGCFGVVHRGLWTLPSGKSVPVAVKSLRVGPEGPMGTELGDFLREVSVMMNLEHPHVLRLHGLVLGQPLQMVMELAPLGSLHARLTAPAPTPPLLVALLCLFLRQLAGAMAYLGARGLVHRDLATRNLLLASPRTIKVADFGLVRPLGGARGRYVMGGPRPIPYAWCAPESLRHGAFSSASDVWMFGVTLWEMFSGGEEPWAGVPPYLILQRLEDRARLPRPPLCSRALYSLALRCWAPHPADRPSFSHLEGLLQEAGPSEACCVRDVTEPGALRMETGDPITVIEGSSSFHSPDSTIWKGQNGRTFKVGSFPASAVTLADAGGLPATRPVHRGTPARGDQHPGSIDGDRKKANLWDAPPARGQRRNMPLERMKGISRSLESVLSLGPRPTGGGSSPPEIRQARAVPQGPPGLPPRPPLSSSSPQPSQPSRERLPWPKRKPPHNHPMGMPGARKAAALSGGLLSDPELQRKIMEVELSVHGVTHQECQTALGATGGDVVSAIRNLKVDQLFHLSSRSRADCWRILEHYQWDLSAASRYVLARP

[17] = target: T2, Non-receptor tyrosine-protein kinase TNK1 (Homo sapiens); settings: at 1 µM
[18] = target: Activated CDC42 kinase 1 (Homo sapiens) (UniProt Q07912); settings: at 0.1 µM
[19] = target: Activated CDC42 kinase 1 (Homo sapiens) (UniProt Q07912); settings: at 1 µM
[20] = target: High affinity nerve growth factor receptor (Homo sapiens) (UniProt P04629); settings: at 0.1 µM;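 also: each value is a mean of replicate percent inhibition readings against TRKA kinase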

Macrophage-stimulating protein receptor (Homo sapiens), sequence (Q04912 25-304 limits assumed): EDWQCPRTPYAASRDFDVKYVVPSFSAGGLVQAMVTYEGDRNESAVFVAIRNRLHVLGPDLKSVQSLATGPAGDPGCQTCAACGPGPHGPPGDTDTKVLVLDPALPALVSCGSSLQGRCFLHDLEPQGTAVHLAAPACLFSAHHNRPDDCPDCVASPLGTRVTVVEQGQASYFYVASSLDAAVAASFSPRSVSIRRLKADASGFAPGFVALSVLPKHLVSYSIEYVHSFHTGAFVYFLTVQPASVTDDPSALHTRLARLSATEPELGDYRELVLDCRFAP
Macrophage-stimulating protein receptor (Homo sapiens), sequence (Q04912 310-1400 limits assumed): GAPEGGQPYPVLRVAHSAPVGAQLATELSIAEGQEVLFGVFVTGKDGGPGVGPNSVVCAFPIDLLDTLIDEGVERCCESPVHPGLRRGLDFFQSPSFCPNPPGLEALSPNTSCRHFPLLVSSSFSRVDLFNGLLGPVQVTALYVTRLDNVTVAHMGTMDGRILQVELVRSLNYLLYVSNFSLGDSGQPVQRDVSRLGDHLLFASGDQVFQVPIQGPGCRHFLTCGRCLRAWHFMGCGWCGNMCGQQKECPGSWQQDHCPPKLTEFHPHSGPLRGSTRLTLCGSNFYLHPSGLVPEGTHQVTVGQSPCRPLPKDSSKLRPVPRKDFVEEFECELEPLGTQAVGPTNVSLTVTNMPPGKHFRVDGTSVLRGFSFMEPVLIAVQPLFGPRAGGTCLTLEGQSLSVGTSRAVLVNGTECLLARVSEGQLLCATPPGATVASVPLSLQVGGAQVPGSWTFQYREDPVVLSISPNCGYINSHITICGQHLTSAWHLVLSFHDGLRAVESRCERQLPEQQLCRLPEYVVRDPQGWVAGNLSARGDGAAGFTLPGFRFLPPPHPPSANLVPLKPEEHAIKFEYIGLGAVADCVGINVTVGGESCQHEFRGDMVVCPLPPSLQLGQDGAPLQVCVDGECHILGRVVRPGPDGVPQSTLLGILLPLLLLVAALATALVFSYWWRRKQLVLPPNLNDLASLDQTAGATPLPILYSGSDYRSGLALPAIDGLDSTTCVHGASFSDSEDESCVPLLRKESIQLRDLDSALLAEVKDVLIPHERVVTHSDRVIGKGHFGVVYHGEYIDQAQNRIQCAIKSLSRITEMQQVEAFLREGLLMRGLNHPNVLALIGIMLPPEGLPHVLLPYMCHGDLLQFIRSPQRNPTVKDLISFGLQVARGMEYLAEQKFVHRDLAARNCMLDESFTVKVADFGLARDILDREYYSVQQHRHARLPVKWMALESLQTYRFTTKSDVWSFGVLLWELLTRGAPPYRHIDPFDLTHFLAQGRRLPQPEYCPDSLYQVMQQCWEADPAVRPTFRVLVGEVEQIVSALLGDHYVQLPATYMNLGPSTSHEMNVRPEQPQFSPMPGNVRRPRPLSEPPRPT
Activated CDC42 kinase 1 (Homo sapiens), sequence (Q07912 whole entry, looked up): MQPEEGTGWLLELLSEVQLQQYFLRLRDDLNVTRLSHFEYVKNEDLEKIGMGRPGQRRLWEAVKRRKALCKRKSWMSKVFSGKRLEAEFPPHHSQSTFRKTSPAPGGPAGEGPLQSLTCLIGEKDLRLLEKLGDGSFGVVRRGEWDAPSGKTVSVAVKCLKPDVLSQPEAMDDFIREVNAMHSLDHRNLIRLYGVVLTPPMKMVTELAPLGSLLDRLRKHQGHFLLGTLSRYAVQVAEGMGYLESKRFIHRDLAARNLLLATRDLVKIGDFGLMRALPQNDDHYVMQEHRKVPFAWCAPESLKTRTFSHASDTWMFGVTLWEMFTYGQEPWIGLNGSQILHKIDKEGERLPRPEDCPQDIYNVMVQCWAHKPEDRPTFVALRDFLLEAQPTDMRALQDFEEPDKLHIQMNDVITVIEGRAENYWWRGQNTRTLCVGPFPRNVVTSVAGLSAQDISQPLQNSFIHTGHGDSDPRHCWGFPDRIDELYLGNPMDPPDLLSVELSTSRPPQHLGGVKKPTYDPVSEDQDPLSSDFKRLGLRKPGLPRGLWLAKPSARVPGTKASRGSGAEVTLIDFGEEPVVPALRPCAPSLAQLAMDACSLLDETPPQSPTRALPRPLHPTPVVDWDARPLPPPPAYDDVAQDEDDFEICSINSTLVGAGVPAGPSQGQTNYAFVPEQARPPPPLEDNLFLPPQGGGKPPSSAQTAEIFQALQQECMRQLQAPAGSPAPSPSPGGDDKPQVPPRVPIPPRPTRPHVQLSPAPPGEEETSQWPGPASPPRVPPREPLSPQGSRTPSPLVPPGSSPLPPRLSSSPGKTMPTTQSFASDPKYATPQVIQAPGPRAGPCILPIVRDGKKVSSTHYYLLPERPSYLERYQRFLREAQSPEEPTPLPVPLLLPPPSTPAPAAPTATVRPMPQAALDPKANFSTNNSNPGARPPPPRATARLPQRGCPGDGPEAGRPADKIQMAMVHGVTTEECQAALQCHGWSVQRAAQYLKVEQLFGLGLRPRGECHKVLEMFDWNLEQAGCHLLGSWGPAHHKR
Proto-oncogene tyrosine-protein kinase ROS (Homo sapiens), sequence (P08922 whole entry): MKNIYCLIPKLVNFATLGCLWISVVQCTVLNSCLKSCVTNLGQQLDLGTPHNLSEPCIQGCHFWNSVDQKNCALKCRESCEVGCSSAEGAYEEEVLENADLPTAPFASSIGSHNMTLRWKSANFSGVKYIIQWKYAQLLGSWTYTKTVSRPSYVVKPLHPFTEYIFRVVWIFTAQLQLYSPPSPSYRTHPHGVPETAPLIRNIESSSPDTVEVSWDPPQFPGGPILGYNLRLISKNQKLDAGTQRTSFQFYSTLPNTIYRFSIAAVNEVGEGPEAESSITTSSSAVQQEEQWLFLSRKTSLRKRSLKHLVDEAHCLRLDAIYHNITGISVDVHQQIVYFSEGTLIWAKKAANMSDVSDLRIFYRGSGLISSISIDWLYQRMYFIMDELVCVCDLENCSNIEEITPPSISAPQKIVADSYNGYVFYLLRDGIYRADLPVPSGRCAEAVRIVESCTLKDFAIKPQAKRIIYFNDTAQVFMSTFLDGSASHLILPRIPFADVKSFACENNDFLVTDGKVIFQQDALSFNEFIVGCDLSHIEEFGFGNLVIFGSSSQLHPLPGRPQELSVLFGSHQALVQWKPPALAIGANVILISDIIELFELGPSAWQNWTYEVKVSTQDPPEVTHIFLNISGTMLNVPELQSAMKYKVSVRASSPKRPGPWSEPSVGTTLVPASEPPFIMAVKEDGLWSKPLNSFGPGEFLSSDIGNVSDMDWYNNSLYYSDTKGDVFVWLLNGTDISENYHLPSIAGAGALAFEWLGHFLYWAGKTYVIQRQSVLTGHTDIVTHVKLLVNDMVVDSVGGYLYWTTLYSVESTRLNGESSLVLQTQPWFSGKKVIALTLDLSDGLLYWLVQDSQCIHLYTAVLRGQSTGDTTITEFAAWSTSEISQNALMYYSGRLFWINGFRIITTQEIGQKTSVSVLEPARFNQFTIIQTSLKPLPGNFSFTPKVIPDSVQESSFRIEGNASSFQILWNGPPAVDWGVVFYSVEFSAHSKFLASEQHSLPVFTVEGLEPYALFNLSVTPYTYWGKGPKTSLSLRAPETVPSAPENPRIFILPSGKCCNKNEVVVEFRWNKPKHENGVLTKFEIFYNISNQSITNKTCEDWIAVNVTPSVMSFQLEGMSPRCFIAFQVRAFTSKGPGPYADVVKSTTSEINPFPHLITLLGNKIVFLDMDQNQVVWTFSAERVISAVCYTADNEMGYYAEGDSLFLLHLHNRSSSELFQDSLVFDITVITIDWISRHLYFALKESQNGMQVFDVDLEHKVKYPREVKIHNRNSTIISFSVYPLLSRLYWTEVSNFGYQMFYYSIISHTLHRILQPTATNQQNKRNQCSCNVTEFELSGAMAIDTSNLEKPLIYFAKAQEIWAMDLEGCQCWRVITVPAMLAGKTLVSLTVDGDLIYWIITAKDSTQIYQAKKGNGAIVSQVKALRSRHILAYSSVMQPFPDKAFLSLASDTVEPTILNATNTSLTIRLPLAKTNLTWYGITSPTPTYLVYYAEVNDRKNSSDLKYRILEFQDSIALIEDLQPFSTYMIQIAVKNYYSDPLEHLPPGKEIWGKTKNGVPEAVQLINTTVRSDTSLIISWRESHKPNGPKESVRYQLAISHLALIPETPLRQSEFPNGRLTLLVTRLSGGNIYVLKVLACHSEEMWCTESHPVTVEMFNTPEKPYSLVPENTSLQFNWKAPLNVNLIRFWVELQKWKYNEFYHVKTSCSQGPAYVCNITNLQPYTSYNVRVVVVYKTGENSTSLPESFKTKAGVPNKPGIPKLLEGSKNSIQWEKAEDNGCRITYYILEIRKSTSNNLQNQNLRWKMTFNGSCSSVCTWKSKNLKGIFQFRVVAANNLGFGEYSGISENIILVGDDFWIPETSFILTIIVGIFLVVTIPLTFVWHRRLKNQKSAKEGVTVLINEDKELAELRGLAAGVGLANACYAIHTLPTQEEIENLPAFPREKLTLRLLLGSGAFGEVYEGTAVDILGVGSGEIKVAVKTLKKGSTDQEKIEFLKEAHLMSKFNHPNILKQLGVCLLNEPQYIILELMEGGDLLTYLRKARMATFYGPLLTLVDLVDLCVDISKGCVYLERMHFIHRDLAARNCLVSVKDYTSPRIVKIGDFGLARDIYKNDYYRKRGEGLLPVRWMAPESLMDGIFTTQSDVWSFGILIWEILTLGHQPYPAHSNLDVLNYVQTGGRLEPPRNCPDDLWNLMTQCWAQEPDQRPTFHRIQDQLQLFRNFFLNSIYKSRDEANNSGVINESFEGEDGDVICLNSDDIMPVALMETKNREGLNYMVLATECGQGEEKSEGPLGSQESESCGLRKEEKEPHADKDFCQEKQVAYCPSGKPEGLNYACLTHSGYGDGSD

O=C(Nc1ccc(Oc2ccc3[nH]c(NC(=O)c4ccccc4)nc3c2)cc1)Nc1cc(C(F)(F)F)ccc1F
inhibition [1]: 87%
inhibition [2]: 0.56%
inhibition [3]: 5.31%
inhibition [4]: 4.24%
inhibition [5]: 11.4%
inhibition [6]: 4.33%
inhibition [7]: 11.2%
inhibition [8]: 1.78%
inhibition [9]: 4.56%
inhibition [10]: -1%
inhibition [11]: -0.11%
inhibition [12]: 4.86%
inhibition [13]: 8.67%
inhibition [14]: 9.81%
inhibition [15]: 60.5%
inhibition [16]: 4.53%
inhibition [17]: 40%
inhibition [18]: 0.59%
inhibition [19]: 4.59%
inhibition [20]: 5.99%

COc1ccc2ncn(-c3cc(O[C@H](C)c4ccccc4Cl)c(C(N)=O)s3)c2c1
inhibition [1]: 8.71%
inhibition [2]: 2.64%
inhibition [3]: 3.04%
inhibition [4]: 6.54%
inhibition [5]: 10.9%
inhibition [6]: 6.13%
inhibition [7]: 5.73%
inhibition [8]: -3.68%
inhibition [9]: -2.35%
inhibition [10]: -1.79%
inhibition [11]: -3.45%
inhibition [12]: -2.01%
inhibition [13]: 0.84%
inhibition [14]: 1.72%
inhibition [15]: 7.48%
inhibition [16]: 3.02%
inhibition [17]: 24.1%
inhibition [18]: 0.31%
inhibition [19]: 1.16%
inhibition [20]: 8.17%

NCc1ccc(-n2c(-c3nonc3N)nc3cnccc32)cc1
inhibition [1]: 7.16%
inhibition [2]: 2.95%
inhibition [3]: 2.64%
inhibition [4]: 15.3%
inhibition [5]: 33%
inhibition [6]: 9.83%
inhibition [7]: 9.77%
inhibition [8]: -2.58%
inhibition [9]: -2.9%
inhibition [10]: -3.99%
inhibition [11]: -0.51%
inhibition [12]: 4.69%
inhibition [13]: 4.95%
inhibition [14]: 2.68%
inhibition [15]: 3.28%
inhibition [16]: 5.04%
inhibition [17]: 3.5%
inhibition [18]: 1.93%
inhibition [19]: 5.77%
inhibition [20]: 1.82%

c1ccc(-c2n[nH]cc2-c2ccnc(-c3ccc(OCCN4CCOCC4)cc3)c2)nc1
inhibition [1]: 12.9%
inhibition [2]: -5.76%
inhibition [3]: 3.22%
inhibition [4]: 7.93%
inhibition [5]: 11.1%
inhibition [6]: 1.88%
inhibition [7]: 4.39%
inhibition [8]: 4.69%
inhibition [9]: 3.57%
inhibition [10]: 11.6%
inhibition [11]: -0.16%
inhibition [12]: 3.84%
inhibition [13]: 4.59%
inhibition [14]: 4.66%
inhibition [15]: 7.13%
inhibition [16]: 0.24%
inhibition [17]: -5.31%
inhibition [18]: 5.48%
inhibition [19]: 5.14%
inhibition [20]: -3.86%

Fc1ccc(-c2ncn(C3CCNCC3)c2-c2ccnc(Oc3ccc4c(c3)OCO4)n2)cc1
inhibition [1]: 12.8%
inhibition [2]: 3.59%
inhibition [3]: 4.19%
inhibition [4]: 4.93%
inhibition [5]: 8.59%
inhibition [6]: 7.77%
inhibition [7]: 8.43%
inhibition [8]: -2.94%
inhibition [9]: -4.12%
inhibition [10]: -0.62%
inhibition [11]: -5.42%
inhibition [12]: 2.04%
inhibition [13]: 5.37%
inhibition [14]: 7.45%
inhibition [15]: 12.3%
inhibition [16]: 3.93%
inhibition [17]: 7.31%
inhibition [18]: 1.16%
inhibition [19]: 1.77%
inhibition [20]: 1.21%

CN(C)CCCNc1nccc(-c2c(-c3ccc(F)cc3)nn3cc(C(F)(F)F)ccc23)n1
inhibition [1]: 13.2%
inhibition [2]: 3.96%
inhibition [3]: 5.64%
inhibition [4]: 3.75%
inhibition [5]: 7.77%
inhibition [6]: 16.6%
inhibition [7]: 9.03%
inhibition [8]: 0.42%
inhibition [9]: 0.14%
inhibition [10]: -3.32%
inhibition [11]: -0.03%
inhibition [12]: -0.2%
inhibition [13]: 1.41%
inhibition [14]: 5.61%
inhibition [15]: 9.58%
inhibition [16]: 1.15%
inhibition [17]: 0.39%
inhibition [18]: 0.85%
inhibition [19]: 1.33%
inhibition [20]: 4.23%

Cc1ccc(NC(=O)c2ccoc2)cc1-c1ccc(C(=O)NCC2CC2)cc1
inhibition [1]: 4.03%
inhibition [2]: -2.83%
inhibition [3]: -3.5%
inhibition [4]: 0.21%
inhibition [5]: -0.03%
inhibition [6]: 5.81%
inhibition [7]: 4.32%
inhibition [8]: -1.74%
inhibition [9]: -2.77%
inhibition [10]: -1.35%
inhibition [11]: -2.99%
inhibition [12]: 0.28%
inhibition [13]: 3.18%
inhibition [14]: 1.56%
inhibition [15]: 3.38%
inhibition [16]: 0.21%
inhibition [17]: 5.38%
inhibition [18]: 0.62%
inhibition [19]: 0.64%
inhibition [20]: 2.04%
